Data taken from ChEMBL document CHEMBL4513216, “Probing the Open Global Health Chemical Diversity Library for Multistage-Active Starting Points for Next-Generation Antimalarials” (ACS Infect Dis, 2020).
In all, about 69,000 compounds went through this assay and about 8,600 (12%) showed an effect of 50% or more. The entries come from a sample that favours strong results as a whole.

Each compound was assayed on Plasmodium berghei (assay: Screen against P. berghei liver stage (PbLuc), transformed with Luciferase, at 10uM). Settings: tested at 10 uM.
Type: functional, HepG2

SMILES | INHIBITION
CN1CCOCC2(CCN(Cc3ccc[nH]3)CC2)C1 | 18.7%
CC(C)c1nn(C)c(N(C)C)c1CNC1CCN(C2CC2)CC1 | 12.8%
COCCN(C)C(=O)Nc1cc2c(cc1SC)OCCO2 | -34%
CC(=O)c1ccc(N2CCC3(CCC(=O)N(CCCO)C3)CC2)nc1 | 30.9%
CC(C)OCc1ccccc1CNC(=O)C(C)(C)C | 68.6%
CCCS(=O)(=O)N1CCC(NC(=O)c2ccc(C)s2)CC1 | -19.3%
COCc1ccccc1NC(=O)c1ccoc1 | -80.7%
CC(C)[C@H]1COC(=O)N1CC(=O)N1CCCN(C(=O)c2ccoc2)CC1 | 52.1%
Cc1ccc(C(=O)Nc2ccc(N3CCCC3)cn2)cc1F | -6.12%
Cc1c(C)c2c(c(C)c1O)CC[C@](C)(C(=O)O)O2 [(R)-TROLOX] | -10.3%
Cc1nc(NC2CCS(=O)(=O)CC2)cc(C2CCCNC2)n1 (stereo not given) | 62.2%
CC(C)NC(=O)NC(C)c1nc(-c2ccccc2)cs1 (stereo not given) | 15.7%
CCn1cc(CN2CCC(CNC(C)=O)CC2)cc1C#N | 24.2%
O=C1NCCN2CCN(C(=O)Nc3ccc(-c4ccccc4)cc3)CC12 (stereo not given) | 18.6%
CN1CCCCc2c1nc1c(c2N)CCC1 | 8.46%
Fc1ccc(CN2CCn3cc(Cn4cccn4)nc3C2)cc1 | -53.6%
c1cnc(N2CCCn3nnc(COCC4CC4)c3C2)nc1 | 18.7%
CC(C)COc1cncc(N2CCCN(CC(F)(F)F)CC2)n1 | -1.04%
O=C(NCC1CCCCO1)c1cc(Cn2cnc3ccccc32)[nH]n1 (stereo not given) | 31.4%
Clc1cccc(-n2cnnn2)c1N1CCCCC1 | 67.3%
O=C1[C@@H]2CCN(Cc3ccoc3)C[C@@H]2OCCN1c1cccnc1 | 54.4%
Cn1cc(CN2C[C@H]3CCN(C(=O)c4cscn4)C[C@H]3C2)cn1 | 43.9%

SMILES | INHIBITION
CCCn1cc(NC(=O)c2ccc(N(C)CC)cc2)ccc1=O | 46.6%
CCn1nc2c(cc1=O)CN(CC(=O)Nc1nc(C)c(C)s1)CC2 | -0.188%
CSc1ccc(C(=O)N2C[C@@H]3CC[C@H]2CN(Cc2ccccc2)C3)cc1 | 39.1%
CCN(Cc1cccc2c1OCO2)C(=O)NC1CC1 | 36.4%
CS(=O)(=O)N1CCCC12CCCN(C(=O)c1ccc3[nH]ccc3c1)C2 (stereo not given) | 57.9%
Cc1cccc(CN2C[C@@H]3CC[C@H]2CN(Cc2[nH]cnc2C)C3)n1 | 58.5%
COC(=O)C1CCN(C(=O)c2nnc3ccc(Cl)cc3n2)CC1 | 52.4%
O=S(=O)(c1ccc(Cl)s1)N1CCN(Cc2nc(-c3ccco3)cs2)CC1 | 86.6%
CCN1CC2(CC1=O)CN(C(=O)c1ccco1)CCN(C(=O)N(C)C)C2 (stereo not given) | 5.14%
CSCC(=O)N1CCCC(n2ccnc2C(C)C)C1 (stereo not given) | 45.4%
O=C1CCNc2ncc(-c3cccc(Cl)c3)cc2CN1C1CC1 | 2.55%
CC(C)c1noc(CCCC(=O)N2CCN(Cc3cccnc3)CC2)n1 | -40.2%
CN(C)C(=O)N1CCCC2(CCN(Cc3ccc(Cl)c(F)c3)C2)C1 (stereo not given) | 16.9%
CN(Cc1ccccc1)CC(O)Cn1cnc2cc(F)ccc2c1=O (stereo not given) | -8.7%
O[C@H]1CN(Cc2ccnc(N3CCCC3)n2)CC[C@@]12CCCO2 | -14.2%
Fc1cccnc1Oc1cc(F)c(CN2CCCC2)c(Cl)c1 | 60.9%
CCc1noc(C2CCCCN2C(=O)c2ccn(C3CCCC3)n2)n1 (stereo not given) | 6.32%
CN(C)C(=O)c1cccc(CN2CCOC(Cn3cccn3)C2)c1 (stereo not given) | -2.33%
CC(CC1CC1)NCCCN1CCCN(C)CC1 (stereo not given) | -7.94%
COc1ccc(-c2ccc(C3CNCCO3)nc2)cc1 (stereo not given) | 91.6%
CC(C)c1nccn1Cc1cc(C(=O)NCC(C)n2ccnc2)n[nH]1 (stereo not given) | 26%
CCn1nc(C)c2c1cnn2CCNS(=O)(=O)c1cccs1 | 60.7%

SMILES | INHIBITION
Cc1noc(C2CCC3(CCN(C(=O)c4sccc4C)CC3)O2)n1 (stereo not given) | -54.7%
CCn1cc(NC(=O)c2c(C)nn(C)c2C)c(C(N)=O)n1 | 27.4%
CCOCc1nn(CC2CC2)c2c1CN(Cc1cccs1)CC2 | 64.7%
COc1ccc(S(=O)(=O)NC(=O)C(C)OC)c(OC)c1 (stereo not given) | 33%
O=C1COc2cc(S(=O)(=O)NCCC3=CCCCC3)c(Cl)cc2N1 | 48.4%
Cn1cccc1C(=O)N1CCCCC1c1[nH]ncc1S(C)(=O)=O (stereo not given) | 4.08%
CNc1cccc(C2CCN(C(C)=O)CC2)n1 | -9.51%
CC(=O)N(C)CC(=O)Nc1cnc(-n2ccnc2)nc1 | 41.2%
CS(=O)(=O)N1CCC(Nc2ccc(C#N)c(C(F)(F)F)c2)CC1 | -11.7%
O=C(c1ccco1)N1CCO[C@@H]2CN(Cc3nccs3)CC[C@@H]2C1 | -5.89%
NCC1CCN(C2CCN(c3ccc(-c4ccco4)cc3)CC2)C1 (stereo not given) | 92.8%
O=C(c1cccc(Cn2ccnc2)c1)N1CCCC(n2cccn2)C1 (stereo not given) | 56.55%
CC(C)Cc1cc(NC(=O)c2ccc3[nH]nnc3c2)n(C)n1 | 1.45%
Cc1cnc(C(=O)N2C[C@H](N3CCOCC3)[C@@H]3OCCC[C@@H]32)cn1 | 45.7%
Cn1cc(C(=O)NC(Cn2cccn2)C(C)(C)C)cn1 (stereo not given) | 35.2%
Cc1ccc(N2CCCC(NCc3nnc(-c4ccco4)o3)C2)nn1 (stereo not given) | 11.94%
CC(C)c1cc(N2CCC(CCC(=O)NC3CC3)CC2)n2nccc2n1 | 33.5%
c1cc(-c2cn[nH]c2)ccc1CN1CCCCC1 | 10.6%
c1csc(N2[C@H](Cn3cncn3)C[C@@H]3CNCC[C@@H]32)n1 | -86.4%
O=C1CC[C@H]2[C@H](CCN2c2ncc(F)cn2)N1c1ccccc1 | 49.4%
CCN(CC1COc2ccccc2O1)C(=O)NCCCn1cncn1 (stereo not given) | 10.17%
CCc1csc(C2CCCN(C(=O)COc3cc(C)on3)C2)n1 (stereo not given) | 46.2%

SMILES | INHIBITION
CNC(=O)N1CCc2nc(C(=O)Nc3cccnc3)sc2CC1 | 42.6%
Cc1cc(NC(C)c2n[nH]c(C)n2)n2nc(C)c(C)c2n1 (stereo not given) | 18.4%
O=C(c1ccnn1COc1ccc(Cl)cc1)N1CCOCC1 | 50.8%
COCCN1CCC2(CC1)COc1ccccc1S(=O)(=O)N(C)C2 | -4.32%
CNC(=O)N1CCOCC1c1c(C)nn(C)c1C (stereo not given) | 28.7%
COc1ccc(OCC(C)NS(C)(=O)=O)cc1 (stereo not given) | 0.472%
Cc1nc(C2CN(C)CCO2)cc(N2CCC(C(N)=O)CC2)n1 (stereo not given) | -20.2%
COc1cccc(CN2CC(=O)N(c3ccccc3C)CC2C)c1OC (stereo not given) | 17.8%
Cc1cc(NCCc2nc(C)cs2)nc(-c2cccnc2)n1 | -25.1%
COc1ccc2c(c1)OCC(C(=O)NCc1ncc3c(n1)CCC3)C2 (stereo not given) | -9.39%
Cc1cc(N(C)Cc2cc(C(C)(C)C)n[nH]2)nc(-c2cccnc2)n1 | 76.5%
CC(=O)N1CC(Cc2nccc3ccn(C)c23)C1 | 47.2%
O=C(c1ncncc1Cl)N1CCC2(CCCC2)CC1 | 43.1%
CCN1CCC(c2nc3ccc(NC(C)C)cn3n2)CC1 | 26.4%
CC(C)c1cc(NC(=O)CN2CCCC2c2noc(C(C)C)n2)on1 (stereo not given) | 52.3%
CCc1ccccc1NC(=O)c1cnn(C)c1C | 21.5%
CCN1C[C@H]2[C@@H](C1)N(c1ncc(F)cn1)CC[C@H]2OC | 84.5%
CCN(Cc1ccc(F)c(F)c1)Cc1nc2c(cnn2C)c(=O)[nH]1 | -57.4%
COc1cc(NCc2c(C)noc2C)c(OC)cc1Cl | 28.7%
CC(C)N1c2sc(-c3ccsc3)nc2CC1C(=O)NC1CCCC1 (stereo not given) | 47.5%
CC(C)c1[nH]c2ncccc2c1CN1CCOCC1 | -21.6%
Cn1cc(CN2CCCC23CCN(Cc2nccn2C)CC3)cn1 | 8.67%

SMILES | INHIBITION
CNc1ccnc(N(C)Cc2cc(-c3cccs3)n[nH]2)n1 | 88.4%
Cc1c(NC(=O)CN2CCC(Oc3cnccn3)CC2)cnn1C | 0.696%
CCOCC(O)CN1CCN(C(=O)C2CCCC2)CC1 (stereo not given) | -19.4%
CSc1cccc(NC(C)C(=O)Nc2nccs2)c1 (stereo not given) | 44.4%
O=C(C1CC1)N1CC2(CCN(CC3CC3)CC2)c2cc(F)ccc21 | -15.9%
CCC(=O)N1CCCC1c1n[nH]cc1-c1ccccc1F (stereo not given) | -6.73%
Nc1nc2c(c(N3CCN(C(=O)c4cccs4)CC3)n1)CCCC2 | 72.5%
CCC(C)(N)c1nc(C(C)C)cc(=O)[nH]1 (stereo not given) | -4.35%
Cc1noc(O)c1Cc1ccc2ccccc2c1 | -26.2%
CCC1(CO)CCCN(C(=O)c2cc(COc3ccccc3F)[nH]n2)C1 (stereo not given) | -39.3%
COc1cc(-c2n[nH]c(CO)n2)cc(OC)c1OC | 17.1%
Cc1cccc(C(=O)N2C[C@@H]3CC[C@H]2CN(S(=O)(=O)N(C)C)C3)n1 | 18.2%
Cc1ccc(S(=O)(=O)N2CCC(Oc3cccnn3)CC2)c(C)c1 | 49.7%
Cc1nn(C)c2c(NCCCn3cccn3)nc(C(C)C)nc12 | 62.3%
CC(CN1CCOCC1)NCc1nncn1C1CCCCC1 (stereo not given) | 28.3%
Cc1nc(C2CCCN(C(=O)COCc3ccccc3)C2)no1 (stereo not given) | 21.5%
O=C1[C@@H]2CCN(C3CCOCC3)C[C@@H]2OCCN1Cc1cccnc1 | -8.54%
CCNC(=O)CN1CCN(Cc2nc3c(F)cccc3n2CC)CC1 | 30.85%
Cc1nc(C2CCCN2C(=O)CCc2ccc(F)cc2)ncc1C(N)=O (stereo not given) | 43.6%
Cc1cc(C)n(CC2CN(CC(=O)NCc3cccs3)CCO2)n1 (stereo not given) | 18.933%
COc1cccc(C2CCCN2C(=O)NCCCn2cccn2)c1 (stereo not given) | 45.7%
C=C(Br)CN(C)C1CCN(CCc2ccccn2)CC1 | -9.37%
